{
  "source": "PubChem BioAssay (Tox21)",
  "note": "Several values for one entry are separate records, joined by “and”; a condition that tells them apart may be missing. Equal values may be shown once. Records with an inconclusive call do not appear. Some structures have more than one record in an assay (separate samples or runs), and their calls can disagree. Activity calls are given as the source filed them. Calls come from the whole dose curve. % is set by controls: 0 for no effect and ±100 for the full control effect; potency is the fitted concentration of half-maximal effect.",
  "data": [
    {"test": "p53 small molecule agonists, cell-based qHTS assay with rat liver microsomes: qHTS cell viability counter screen (AID 1963580); note: nearly all actives have a fitted effect of over 45% in size", "settings": "p53RE-bla HCT-116 + rat microsomes, ATP viability, 16 h; series mostly up to 66 µM; activity change, negative = cytotoxicity: at the top concentration", "source_text": "National Center for Advancing Translational Sciences [NCATS]\nDivision of Preclinical Innovation [DPI]\nU.S. Environmental Protection Agency [EPA]\nNational Institutes of Environmental Health Sciences [NIEHS]\nNational Toxicology Program [NTP]\nU.S. Food and Drug Administration [FDA]\np53, a tumor suppressor protein, is activated following cellular insult, including DNA damage and other cellular stresses. The activation of p53 regulates cell fate by inducing DNA repair, cell cycle arrest, apoptosis, or cellular senescence. The activation of p53, therefore, is a good indicator of DNA damage and other cellular stresses. The CellSensor p53RE-bla HCT-116 cell line contains a stably integrated beta-lactamase reporter gene under control of the p53 response elements. The activation of the reporter gene under culture conditions can be detected by fluorescence intensity. This cell line was used to screen the Tox21 10K compound library in the condition of presence of rat liver microsomes and to identify agonists that activate the p53 signaling pathway after in vitro metabolic activation (Ooka et al., Archive of Toxicology 96:1975-1987, 2022). The cytotoxicity of the Tox21 compound library against the p53 RE-bla HCT-116 cell line was tested in parallel by measuring the intra cellular ATP content in the same wells.\nTox21 Assay Protocol Summary:\nThe p53RE-bla cells were dispensed at 4,000cells/3ul/well in 1536-well black-clear bottom plates. After the assay plates were incubated at 37 C, 5% CO2 incubator for 5 hours, 23 nL of compounds dissolved in DMSO, positive controls or DMSO only was transferred to the assay plate. Following compound addition, 3 uL of rat liver microsomes (Molecular Toxicology, Boone, NC) at final concentration of 0.5 mg/mL and 1uL of B-Nicotinamide adenine dinucleotide 2'-phosphate (NADPH) at final concentration of 0.5 mg/mL were transferred to the assay plate. The plates were incubated at 37 C for 16 hours. 1 uL of LiveBLAzer detection mixture was added to each well and the plates were incubated at room temperature in the dark for 2 h. Fluorescence intensity at 460 and 530 nm emission and 405 nm excitation were measured by an Envision plate reader. For cell viability readout that measures cytotoxicity, 4 ul/well of CellTiter-Glo reagent was added into the assay plates using a Flying Reagent Dispenser. After 30 min incubation at room temperature, the luminescence intensity in the plates was measured using a ViewLux plate reader.", "values": [
      {"smiles": "CCOC(/C=C(\\C)CCC=C(C)C)OCC", "activity change, negative = cytotoxicity": "-7.73% (inactive)"},
      {"smiles": "N[C@@H](Cc1c[nH]c2ccccc12)C(=O)O", "activity change, negative = cytotoxicity": "0.508% (inactive)"},
      {"smiles": "COCc1ccc(COC)cc1", "activity change, negative = cytotoxicity": "15.9% (inactive)"},
      {"smiles": "COCC(O)CO", "note": "(stereo not given)", "activity change, negative = cytotoxicity": "2.11% (inactive)"},
      {"smiles": "Cc1ccc2c(ccc3ccccc32)c1", "activity change, negative = cytotoxicity": "-7.44% (inactive)"},
      {"smiles": "CCCCN=C(N)N=C(N)N", "activity change, negative = cytotoxicity": "-0.632% [at 30.3 µM] (inactive)"},
      {"smiles": "Oc1ccc(Cl)cc1Sc1cc(Cl)ccc1O", "Potency": "45.7 µM (active) and inactive"},
      {"smiles": "CCCCC1CCC(=O)O1", "note": "(stereo not given)", "activity change, negative = cytotoxicity": "-0.361% (inactive)"},
      {"smiles": "CC(=O)CC(=O)Nc1ccccc1", "Potency": "inactive"},
      {"smiles": "C=C(C)C(=O)OCCCCCCCCCCCCC", "activity change, negative = cytotoxicity": "-3.79% (inactive)"},
      {"smiles": "C=COCCOCCOCCOC=C", "activity change, negative = cytotoxicity": "-10.6% (inactive)"},
      {"smiles": "CCC(=O)O[C@@H]1C[C@H]2CC[C@]1(C)C2(C)C", "activity change, negative = cytotoxicity": "0% (inactive)"},
      {"smiles": "CN(C)c1cc(NC(=O)CNC(C)(C)C)c(O)c2c1C[C@H]1C[C@H]3[C@H](N(C)C)C(=O)C(C(N)=O)=C(O)[C@@]3(O)C(=O)C1=C2O", "activity change, negative = cytotoxicity": "-11.7% [at 30.3 µM] (inactive)"},
      {"smiles": "CCOC(=O)CC(C(C)=O)C(C)=O", "activity change, negative = cytotoxicity": "-0.629% (inactive)"},
      {"smiles": "Oc1ccc(/C=C/c2cc(O)cc(O)c2)cc1", "Potency": "inactive"},
      {"smiles": "CC(C)C(=O)c1ccccc1", "activity change, negative = cytotoxicity": "12.4% (inactive)"},
      {"smiles": "CCCOC(=O)C(C)O", "note": "(stereo not given)", "activity change, negative = cytotoxicity": "-10.8% (inactive)"},
      {"smiles": "CN1C(CCl)Nc2cc(Cl)c(S(N)(=O)=O)cc2S1(=O)=O", "note": "(stereo not given)", "activity change, negative = cytotoxicity": "0.018% [at 30.3 µM] (inactive)"},
      {"smiles": "O=C1CCC(=O)O1", "activity change, negative = cytotoxicity": "-0.0594% (inactive)"},
      {"smiles": "CCCCCCCCCCCCCCCCC", "activity change, negative = cytotoxicity": "-1.55% (inactive)"},
      {"smiles": "O=C1NC(=O)[C@@]2(CCOc3ccc(F)cc32)N1", "activity change, negative = cytotoxicity": "0.27% [at 30.3 µM] (inactive)"},
      {"smiles": "CN(C)C(=O)Oc1ccc[n+](C)c1", "activity change, negative = cytotoxicity": "16.1% [at 30.3 µM] (inactive)"},
      {"smiles": "CN(C)C(=S)SC(=S)N(C)C", "Potency": "16.6 µM (active) and 5.76 µM (active)"},
      {"smiles": "C=CCOCC(CO)(COCC=C)COCC=C", "activity change, negative = cytotoxicity": "-1.66% [at 30.3 µM] (inactive)"},
      {"smiles": "FC(F)(F)c1cccc(Cl)c1", "activity change, negative = cytotoxicity": "2.55% (inactive)"},
      {"smiles": "Clc1cccc(Cl)c1NC1=NCCN1", "Potency": "inactive"},
      {"smiles": "CC1CCC(C(C)(C)O)CC1", "note": "(stereo not given)", "activity change, negative = cytotoxicity": "0.951% (inactive)"},
      {"smiles": "OCCOCCN1CCN(C2=Nc3ccccc3Sc3ccccc32)CC1", "Potency": "inactive"},
      {"smiles": "CCCCCCCC(=O)[O-].CCCCCCCC(=O)[O-].[Zn+2]", "activity change, negative = cytotoxicity": "1.7% [at 30.3 µM] (inactive)"},
      {"smiles": "CN1CCCC1=O", "Potency": "inactive"},
      {"smiles": "CCCc1cc(C(N)=S)ccn1", "activity change, negative = cytotoxicity": "8.17% [at 30.3 µM] (inactive)"},
      {"smiles": "CCC(C)(C)C1CCC(=O)CC1", "activity change, negative = cytotoxicity": "-5.72% (inactive)"},
      {"smiles": "NS(=O)(=O)c1cc2c(cc1Cl)NC(CC1CCCC1)NS2(=O)=O", "note": "(stereo not given)", "activity change, negative = cytotoxicity": "12.5% [at 30.3 µM] (inactive)"},
      {"smiles": "CC(CCC(=O)O)C(=O)O", "note": "(stereo not given)", "activity change, negative = cytotoxicity": "-0.929% (inactive)"},
      {"smiles": "CO[C@H]1C=CO[C@@]2(C)Oc3c(C)c(O)c4c(O)c(c(/C=N/N5CCN(C)CC5)c(O)c4c3C2=O)NC(=O)/C(C)=C\\C=C[C@H](C)[C@H](O)[C@@H](C)[C@@H](O)[C@@H](C)[C@H](OC(C)=O)[C@@H]1C", "Potency": "inactive"},
      {"smiles": "O=C(O)c1cc(=O)c2c(OCC(O)COc3cccc4oc(C(=O)O)cc(=O)c34)cccc2o1", "Potency": "inactive"},
      {"smiles": "O=C(/C=C/c1ccccc1)OCc1ccccc1", "Potency": "inactive"},
      {"smiles": "O=C(O)CSCC(=O)NC1CCSC1=O", "note": "(stereo not given)", "activity change, negative = cytotoxicity": "-2.74% [at 30.3 µM] (inactive)"},
      {"smiles": "C=CC(C)(CCC=C(C)C)OC(=O)CC", "note": "(stereo not given)", "activity change, negative = cytotoxicity": "-0.446% (inactive)"},
      {"smiles": "O=c1cccc[nH]1", "activity change, negative = cytotoxicity": "0.194% (inactive)"}
    ]}
  ]
}
